Data taken from the supplement of paper PMC12645437, “Orthogonal IMiD-Degron Pairs Induce Selective Protein Degradation in Cells” (ACS Chemical Biology, 2025).
In all, about 8,300 sequences were measured (“log2 fold change of degron read counts, EGFP-low vs EGFP+ sorted cells (limma voom), compound-induced degradation”: median about -1.1, highest 2% from about 3.2 on). This excerpt belongs to a sample that is enriched for the highest values.

Target: T1, CRBN, Q96SW2
T1 chain: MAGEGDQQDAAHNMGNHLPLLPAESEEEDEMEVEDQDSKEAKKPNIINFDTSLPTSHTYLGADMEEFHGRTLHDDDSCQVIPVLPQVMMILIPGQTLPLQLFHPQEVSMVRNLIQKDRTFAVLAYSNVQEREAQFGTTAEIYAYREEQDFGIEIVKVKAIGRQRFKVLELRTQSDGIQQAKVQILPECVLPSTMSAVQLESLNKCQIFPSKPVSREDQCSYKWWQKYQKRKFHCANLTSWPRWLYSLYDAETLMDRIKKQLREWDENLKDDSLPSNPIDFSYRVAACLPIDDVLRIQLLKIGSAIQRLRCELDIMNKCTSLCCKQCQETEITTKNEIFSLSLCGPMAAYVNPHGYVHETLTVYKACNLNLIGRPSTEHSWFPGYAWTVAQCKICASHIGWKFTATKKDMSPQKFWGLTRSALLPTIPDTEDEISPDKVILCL
Assay: log2 fold change of degron read counts, EGFP-low vs EGFP+ sorted cells (limma voom), compound-induced degradation; higher = more compound-induced degradation of the degron-EGFP fusion; degrons are variants of IKZF1/3 zinc finger 2; compound dose not given here
Details: Jurkat, 18 h

[1] = compound: compound 19 (5-tert-butyl-thalidomide)
[2] = compound: compound 22 (5-morpholino-thalidomide)
[3] = compound: compound 33 (diphenyl IMiD analogue)
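Note: pooled lentiviral library of zinc finger degron-EGFP fusions in mCherry-positive Jurkat cells, FACS-sorted after compound exposure, with degron abundance counted by next-generation sequencing.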

Sequence	log2 fold change of degron read counts [1]	log2 fold change of degron read counts [2]	log2 fold change of degron read counts [3]	log2 fold change of degron read counts (compound: thalidomide)
FWCNQCGRQFTQKGNLLRHIKL [46F_47W_49N_50Q_52G_53R_54Q_55F_67L_, Q9UKT9]	-1.77	-1.3	-1.46	-1.87
FACEICGRNFTQKGNLLRHIKL [46F_47A_49E_50I_52G_53R_54N_55F_67L_, Q9UKT9]	-0.441	-1.8	-2.25	-1.66
FICNVCGALFTQKGNLLRHIKL [46F_47I_49N_50V_52G_53A_54L_55F_67L_, Q9UKT9]	-2.12	-1.66	0.0338	-0.727
FVCDICGALFTQKGNLLRHIKL [46F_47V_49D_50I_52G_53A_54L_55F_67L_, Q9UKT9]	-1.73	-0.858	-0.0343	-0.433
FCCPICGRFFTQKGNLLRHIKL [46F_47C_49P_50I_52G_53R_54F_55F_67L_, Q9UKT9]	-0.555	-0.77	0.987	-0.278
FGCPICGHEFTQKGNLLRHIKL [46F_47G_49P_50I_52G_53H_54E_55F_67L_, Q9UKT9]	-1.93	-2.76	-2.07	-2.26
FWCNQCGHTFTQKGNLLRHIKL [46F_47W_49N_50Q_52G_53H_54T_55F_67L_, Q9UKT9]	-1.74	-2.28	-2.22	-1.67
FYCEQCGAMFTQKGNLLRHIKL [46F_47Y_49E_50Q_52G_53A_54M_55F_67L_, Q9UKT9]	0.643	1.04	0.255	-1.7
FHCPICGARFTQKGNLLRHIKL [46F_47H_49P_50I_52G_53A_54R_55F_67L_, Q9UKT9]	2.37	2.5	0.881	0.851
FFCPICGARFTQKGNLLRHIKL [46F_47F_49P_50I_52G_53A_54R_55F_67L_, Q9UKT9]	3.13	3.35	1.51	1.26
FMCPICGARFTQKGNLLRHIKL [46F_47M_49P_50I_52G_53A_54R_55F_67L_, Q9UKT9]	-0.0501	0.185	1.05	1.11
FCCPICGARFTQKGNLLRHIKL [46F_47C_49P_50I_52G_53A_54R_55F_67L_, Q9UKT9]	2.53	2.75	1.8	2.55
FKCPICGARFTQKGNLLRHIKL [46F_47K_49P_50I_52G_53A_54R_55F_67L_, Q9UKT9]	-2.04	-2.6	-2.42	-1.57
FTCPICGARFTQKGNLLRHIKL [46F_47T_49P_50I_52G_53A_54R_55F_67L_, Q9UKT9]	1.24	2.95	1.72	3
FQCPICGARFTQKGNLLRHIKL [46F_47Q_49P_50I_52G_53A_54R_55F_67L_, Q9UKT9]	-0.209	2.05	1.18	3.55
FICPICGARFTQKGNLLRHIKL [46F_47I_49P_50I_52G_53A_54R_55F_67L_, Q9UKT9]	0.0922	2.32	1.27	2.63
FDCPICGARFTQKGNLLRHIKL [46F_47D_49P_50I_52G_53A_54R_55F_67L_, Q9UKT9]	3.35	1.87	1.6	2.76
FACPICGARFTQKGNLLRHIKL [46F_47A_49P_50I_52G_53A_54R_55F_67L_, Q9UKT9]	3.72	2.53	-0.174	1.31
FICEICGRAFTQKGNLLRHIKL [46F_47I_49E_50I_52G_53R_54A_55F_67L_, Q9UKT9]	-2.83	-1.59	-1.38	-0.306
FNCPVCGAHFTQKGNLLRHIKL [46F_47N_49P_50V_52G_53A_54H_55F_67L_, Q9UKT9]	2.14	0.242	0.245	0.138
FRCEQCGAMFTQKGNLLRHIKL [46F_47R_49E_50Q_52G_53A_54M_55F_67L_, Q9UKT9]	-2.73	-3.44	-1.59	-1.56
FNCDQCGAAFTQKGNLLRHIKL [46F_47N_49D_50Q_52G_53A_54A_55F_67L_, Q9UKT9]	-1.89	-2.81	-2.8	-2.92
LHCEICGFHCTQKGNLLRHIKL [46L_47H_49E_50I_52G_53F_54H_55C_67L_, Q9UKT9]	1.32	1.17	1.52	1.23
LCCNQCGFECTQKGNLLRHIKL [46L_47C_49N_50Q_52G_53F_54E_55C_67L_, Q9UKT9]	-2.68	-2.78	-2.7	-2.45
FMCDVCGAAFTQKGNLLRHIKL [46F_47M_49D_50V_52G_53A_54A_55F_67L_, Q9UKT9]	-0.0468	1.05	2.19	-0.154
FCCEVCGADFTQKGNLLRHIKL [46F_47C_49E_50V_52G_53A_54D_55F_67L_, Q9UKT9]	-0.0408	-0.873	0.0623	-0.497
LQCNQCGFCCTQKGNLLRHIKL [46L_47Q_49N_50Q_52G_53F_54C_55C_67L_, Q9UKT9]	-2.28	-2.29	-2.54	-1.12
FKCNQCGHRFTQKGNLLRHIKL [46F_47K_49N_50Q_52G_53H_54R_55F_67L_, Q9UKT9]	-2.45	-2.52	-2.56	-2.52
